Screens as filed in PubChem BioAssay.
The list is not random: actives were taken first. Their share in the collection is about 0.65%.
TcdB GH inh: TcdB glycohydrolase inhibition; P18177; TcdB glycohydrolase enzymatic assay, plate reader; inhibition, % at 9.99 µM; actives 0.24% (n = 350,000); AID 652162; in the data active = inhibition above about 10%
Target sequence (P18177 whole entry, looked up): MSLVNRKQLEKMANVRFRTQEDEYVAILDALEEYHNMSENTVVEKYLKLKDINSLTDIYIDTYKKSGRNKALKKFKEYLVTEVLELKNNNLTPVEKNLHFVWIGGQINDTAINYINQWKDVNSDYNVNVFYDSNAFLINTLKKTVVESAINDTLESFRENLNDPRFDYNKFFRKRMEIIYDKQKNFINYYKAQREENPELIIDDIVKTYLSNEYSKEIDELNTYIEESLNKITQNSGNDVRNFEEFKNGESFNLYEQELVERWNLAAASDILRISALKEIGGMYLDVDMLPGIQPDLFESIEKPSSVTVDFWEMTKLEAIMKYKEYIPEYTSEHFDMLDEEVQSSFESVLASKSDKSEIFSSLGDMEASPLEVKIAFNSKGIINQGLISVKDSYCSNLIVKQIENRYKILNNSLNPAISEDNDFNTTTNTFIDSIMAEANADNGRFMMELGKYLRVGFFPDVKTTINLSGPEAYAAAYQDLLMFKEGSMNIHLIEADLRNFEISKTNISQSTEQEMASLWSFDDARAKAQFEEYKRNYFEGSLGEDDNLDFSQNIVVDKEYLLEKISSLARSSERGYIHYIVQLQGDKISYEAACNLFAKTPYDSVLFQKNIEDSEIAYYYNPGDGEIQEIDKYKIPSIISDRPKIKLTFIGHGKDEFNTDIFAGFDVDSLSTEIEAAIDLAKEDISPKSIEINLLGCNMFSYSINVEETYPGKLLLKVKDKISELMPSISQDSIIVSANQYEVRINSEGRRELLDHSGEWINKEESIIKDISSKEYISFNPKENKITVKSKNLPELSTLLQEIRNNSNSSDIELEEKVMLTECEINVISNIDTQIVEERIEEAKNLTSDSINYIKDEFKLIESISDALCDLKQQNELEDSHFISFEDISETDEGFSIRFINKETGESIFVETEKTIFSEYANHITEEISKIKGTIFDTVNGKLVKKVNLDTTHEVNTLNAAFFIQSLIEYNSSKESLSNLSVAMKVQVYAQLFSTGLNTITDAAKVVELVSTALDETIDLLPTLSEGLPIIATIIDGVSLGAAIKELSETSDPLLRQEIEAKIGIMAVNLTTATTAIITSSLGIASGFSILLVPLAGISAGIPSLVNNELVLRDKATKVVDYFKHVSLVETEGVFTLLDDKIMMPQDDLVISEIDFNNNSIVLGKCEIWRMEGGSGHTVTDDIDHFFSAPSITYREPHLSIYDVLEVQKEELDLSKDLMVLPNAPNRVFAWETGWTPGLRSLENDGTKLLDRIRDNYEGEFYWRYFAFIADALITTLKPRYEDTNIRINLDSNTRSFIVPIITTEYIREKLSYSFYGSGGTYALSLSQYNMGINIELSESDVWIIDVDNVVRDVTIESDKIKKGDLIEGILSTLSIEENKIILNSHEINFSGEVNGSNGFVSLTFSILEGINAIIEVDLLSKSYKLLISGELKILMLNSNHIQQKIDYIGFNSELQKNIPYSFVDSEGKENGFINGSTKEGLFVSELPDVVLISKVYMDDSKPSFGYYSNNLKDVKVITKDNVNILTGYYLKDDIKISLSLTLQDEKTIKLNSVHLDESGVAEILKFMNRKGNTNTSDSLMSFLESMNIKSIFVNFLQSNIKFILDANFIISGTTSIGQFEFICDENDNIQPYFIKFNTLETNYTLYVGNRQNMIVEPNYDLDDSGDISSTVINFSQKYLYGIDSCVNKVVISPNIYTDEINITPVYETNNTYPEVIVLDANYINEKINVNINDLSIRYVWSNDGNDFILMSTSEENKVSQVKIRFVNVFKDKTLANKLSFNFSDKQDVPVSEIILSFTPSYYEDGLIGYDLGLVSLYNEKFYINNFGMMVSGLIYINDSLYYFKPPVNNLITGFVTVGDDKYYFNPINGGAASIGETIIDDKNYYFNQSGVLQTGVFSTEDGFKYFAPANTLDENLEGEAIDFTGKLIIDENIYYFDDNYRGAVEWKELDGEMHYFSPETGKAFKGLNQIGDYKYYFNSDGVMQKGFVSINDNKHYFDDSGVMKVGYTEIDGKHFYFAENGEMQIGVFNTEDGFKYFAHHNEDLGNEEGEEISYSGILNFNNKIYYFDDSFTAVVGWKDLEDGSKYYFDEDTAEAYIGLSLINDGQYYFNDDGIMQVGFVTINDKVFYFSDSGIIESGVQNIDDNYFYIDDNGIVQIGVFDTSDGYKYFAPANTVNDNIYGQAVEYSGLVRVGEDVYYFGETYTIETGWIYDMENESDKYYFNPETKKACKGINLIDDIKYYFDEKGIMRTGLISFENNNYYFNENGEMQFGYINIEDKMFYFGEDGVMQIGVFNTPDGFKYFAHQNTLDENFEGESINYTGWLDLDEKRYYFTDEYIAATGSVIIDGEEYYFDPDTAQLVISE
PrP 5UTR inh: inhibition of PrP 5' UTR reporter expression; actives 0.35% (n = 340,000); cell-based PrP 5' UTR mRNA reporter, plate reader; inhibition, % (concentration not given with the values); in the data active = inhibition above about 52%; also: 0 = median of the neutral control wells
Vc quorum ag-1: induces V. cholerae light production without autoinducers; V. cholerae BH1578 lux reporter, luminescence, 6 h; activation, % at 18.7 µM; actives 0.16% (n = 350,000); AID 588436; in the data active = activation mostly above about 9.7%, no sharp cut-off
Yp Topo-I inh: Y. pestis Topo-I inhibition via cleavage products. Y. pestis Topo-I cleavage product accumulation, plate reader. activity, % at 10 µM. actives 0.064% (n = 360,000). AID 504884; in the data active = activity above about 50%, passing the limit was not always enough
UGM FP inh: blocks M. tuberculosis UGM enzyme; actives 0.06% (n = 320,000); purified UGM, fluorescence polarization probe displacement; P9WIQ1; inhibition, % at 10 µM; in the data active = inhibition above about 10%, passing the limit was not always enough
Vc quorum ag-2: induces V. cholerae light production without autoinducers; shares compounds with Vc quorum ag-1; V. cholerae BH1578 lux reporter, luminescence, 6 h; activation, % at 50 µM; 620 tested, under 10 active; AID 602243; call rule not given here
An asterisk follows results filed as active; i = inactive; . = no result shown.

SMILES	TcdB GH inh	PrP 5UTR inh	Vc quorum ag-1	Yp Topo-I inh	UGM FP inh	Vc quorum ag-2
CC(C)C(NC(=O)c1ccc(S(=O)(=O)N2CCOCC2)cc1)c1nc2ccccc2[nH]1 (stereo not given)	.	1	14	-1	0	0
COc1ccc(-c2ccc([C@H]3[C@@H](CO)N4C(=O)CN(C(=O)c5ccccc5)C[C@@H]34)cc2)cc1	0	.	.	.	.	.
Cc1ccc(Cn2c(SCC(C)C)nc3c2c(=O)[nH]c(=O)n3C)cc1	.	11	25*	6	1	2
COc1ccc(NC(=O)Nc2cccc3c2O[C@H](CN(C)C)[C@H](C)CN([C@@H](C)CO)C3=O)cc1	0	.	.	.	.	.
c1ccc(-c2ccc(CN3Cc4ccccc4-n4nncc4C3)cc2)cc1	0	.	249*	38	.	397
CCC(=O)N1CC[C@@H]2[C@H]1c1cc(-c3ccc(F)cc3)ccc1N(C)[C@H]2CO	9	.	.	.	.	.
COc1ccc(OC)c(NC(=O)CS(=O)(=O)c2ccccc2)c1	.	-35	0	3	1	.
Nc1nnc(-c2ccc(Cl)cc2Cl)s1	0	-64	470*	0	0	69
Cn1c(CCNC(=O)c2ccco2)nc2cc(NC(=O)NC3CCCCC3)ccc21	.	-19	7.6*	-3	3	0
COc1ccc(Cc2nnc(NC(=O)C3CC(=O)N(c4ccccc4C)C3)s2)cc1OC (stereo not given)	-1	-16	9	18	-2	1
Cc1ccc(/C=C(\NC(=O)c2ccccc2)C(=O)NC(Cc2ccccc2)C(=O)O)cc1 (stereo not given)	.	0	i	8	5	.
C[C@@H]1CN([C@H](C)CO)C(=O)c2cc(NC(=O)c3ccncc3)ccc2O[C@@H](C)CCCCO[C@@H]1CN(C)S(=O)(=O)c1ccccc1	1	.	.	.	.	.
Cc1cc(C)cc(NC(=O)Cn2ncn3c(cc4ccccc43)c2=O)c1	1	-32	18*	-1	1	1
COc1ccc(C(=O)NCC2(c3ccc(OC)c(OC)c3)CCCC2)cc1OC	1	.	i	17	.	.
COc1ccc(C(=O)O)cc1S(=O)(=O)Nc1cccc(C(F)(F)F)c1	.	-20	17*	2	0	0
Cc1sc2ncn(CC(=O)NCCCC(=O)N3CCC(C(N)=O)CC3)c(=O)c2c1C	1	-8	0	4	0	.
O=C(CCN1C(=O)c2ccccc2C1=O)N1CCN(C2c3ccccc3-c3ccccc32)CC1	.	-41	13	25	0	2
Cc1noc(C)c1S(=O)(=O)Nc1ccc2c(c1)C(=O)N([C@H](C)CO)C[C@@H](C)[C@H](CN(C)C(=O)Nc1cccc3ccccc13)OCCCC[C@@H](C)O2	0	.	.	.	.	.
CC(C)CC(NC(=O)C1CCCN1C(=O)CNC(=O)OCc1ccccc1)C(=O)O (stereo not given)	2	13	0	-5	2	.
CC(=O)Oc1ccc(-c2ccc(C(=O)O)cc2)cc1	.	-25	25*	2	-1	0
CCc1sc(N(C(=O)Cc2ccccc2)c2cccc(F)c2)nc1-c1ccc(C)cc1	.	-5	12	2	1	0
COC(=O)c1ccc2c(c1)C(NC(C)=O)CCc1cc(OC)c(OC)c(OC)c1-2 (stereo not given)	1	51	i	2	.	.
C[C@H](CO)N1C[C@H](C)[C@H](CN(C)S(=O)(=O)c2cn(C)cn2)Oc2ccc(NC(=O)C3CCCCC3)cc2C1=O	1	.	.	.	.	.
CC(=O)Nc1ccc(NC(=O)c2ccccc2C)cc1	1	-7	257*	3	-1	0
CC1(NC(=O)C23CC4CC(CC(C4)C2)C3)CCS(=O)(=O)C1 (stereo not given)	.	-10	17*	4	-1	0
SMILES	TcdB GH inh	PrP 5UTR inh	Vc quorum ag-1	Yp Topo-I inh	UGM FP inh	Vc quorum ag-2
COc1ccccc1CNC(=O)C[C@@H]1C=C[C@@H](NC(C)=O)[C@H](CO)O1	1	.	.	.	.	.
COc1ccc(-n2nnnc2SC(C)C(=O)NCC(=O)Nc2ccc(F)c(F)c2F)cc1 (stereo not given)	.	-5	0	-8	-3	.
C[C@@H]1CCCCO[C@H](CN(C)C(=O)Cc2ccccc2)[C@H](C)CN([C@@H](C)CO)C(=O)c2cc(NC(=O)Nc3ccc4c(c3)OCO4)ccc2O1	1	.	.	.	.	.
Cc1ccc(-c2ccc3c(c2)O[C@H](CN(C)Cc2ccccn2)[C@H](C)CN([C@@H](C)CO)S3(=O)=O)cc1	1	.	.	.	.	.
COc1ccc(NC(=O)C(=O)NCC2CCCN2S(=O)(=O)c2ccc(C)cc2)cc1 (stereo not given)	2	78*	14	29	2	0
CO[C@H]1CN(C)C(=O)c2cc(NS(=O)(=O)c3ccc(F)cc3)ccc2OC[C@H](C)NC[C@@H]1C	-1	.	.	.	.	.
Cc1cc(NC(=O)CCCN2C(=O)c3cccnc3C2=O)no1	.	-5	i	5	1	.
CCCNC(=O)C[C@H]1CC[C@@H]2[C@H](COc3ccc(NC(=O)c4cscn4)cc3C(=O)N2C)O1	0	.	.	.	.	.
O=S(=O)(Nc1ccc(-c2csc(-c3ccccc3)n2)cc1)c1ccc(F)cc1	.	4	25*	1	2	0
Cc1ccc(C(=O)OCC(=O)NCC(F)(F)F)cc1C	2	-19	21	-4	-1	153
Cc1ccc(-n2c(=S)sc3c(=O)n(-c4ccc(F)cc4)c(SCC(=O)O)nc32)cc1C	8	-4	-1	5	4	.
COc1ccccc1N1CCN(CCCOc2ccc(F)cc2)CC1	.	-14	12	5	0	0
COC(=O)c1ccc(NC(=O)Cn2c(-c3nonc3N)nc3ccccc32)cc1	-2	-17	0	1	1	.
CCCc1cc(Nc2ccccc2)n2ncnc2n1	-3	-6	1	1	0	.
Cn1c(=O)c2c(nc(SCCN3CCOCC3)n2Cc2cccc3ccccc23)n(C)c1=O	.	-28	12	24	-2	0
COc1ccc(/C=N/NC(=O)c2[nH]c3ccc(Br)cc3c2-c2ccccc2)c(C(=O)O)c1OC	-1	-23	-1	8	0	.
CN(c1ccccc1)C1CCCCC1NS(=O)(=O)c1ccc(Cl)cc1 (stereo not given)	1	-51	1	24	1	.
O=C(c1ccccc1)N1CCC(c2nc(-c3ccc(S(=O)(=O)N4CCOCC4)cc3)no2)CC1	.	-55	7	25	0	1
O=C(C1CCC1)N1[C@@H](CO)[C@@H](c2ccccc2)C12CN(Cc1cccc(Cl)c1)C2	0	.	.	.	.	.
COc1cc(/C=C/C(=O)OCC(=O)Nc2cccc(F)c2)ccc1O	4	-6	i	-17	2	.
C[C@@H]1CCCCO[C@H](CN(C)C(=O)CCC(F)(F)F)[C@H](C)CN([C@H](C)CO)C(=O)c2cc(NC(=O)CCC(F)(F)F)ccc2O1	1	.	.	.	.	.
COc1ccc(C(=O)/C=C2\Sc3ccccc3N2C)cc1	2	-69	0	26	1	.
CC(C)OC(=O)c1cccc(C(=O)Oc2ccc(Br)cc2)n1	.	-19	-2	7	-5	.
COc1ccccc1NC(=O)c1ccc(NC(=O)COC(=O)c2ccc(O)cc2)cc1	-1	-7	-2	3	-1	.
